# According to the antibiotic and cytotoxicity screens of Wong et al. (2023):
# Screen size: about 39,000 compounds; about 1,500 (3.8%) were called active. Only a selection was taken, and actives are over-represented in it overall.
# Test system: HSkMC (human skeletal muscle cells)
# Assay: cytotoxicity call (relative viability < 0.9)
# Details: 10 µM
row,SMILES,cytotoxicity call
1,C[C@@H]1CCCCO[C@H](CN(C)C(=O)c2ccccc2)[C@H](C)CN([C@@H](C)CO)C(=O)c2cc(NS(=O)(=O)c3ccccc3)ccc2O1,inactive
2,CC(C)(C)OC(=O)N[C@H]1CCCCC/C=C\[C@@H]2C[C@@]2(C(=O)NS(=O)(=O)C2CC2)NC(=O)[C@@H]2C[C@@H](OC(=O)N3Cc4cccc(F)c4C3)CN2C1=O,inactive
3,C[C@@H]1CCCCO[C@@H](CN(C)C(=O)Nc2ccccc2)[C@H](C)CN([C@@H](C)CO)C(=O)c2cc(NC(=O)Nc3cccc4ccccc34)ccc2O1,inactive
4,O=C(O)c1ccc(O)c(O)c1,inactive
5,Cc1noc(C)c1NC(=O)N(C)C[C@H]1Oc2c(NC(=O)Nc3ccc(C(F)(F)F)cc3)cccc2C(=O)N([C@H](C)CO)C[C@H]1C,inactive
6,C[C@H](CO)N1C[C@H](C)[C@@H](CN(C)Cc2ccc(Oc3ccccc3)cc2)Oc2ccc(NC(=O)Nc3ccc(F)cc3)cc2C1=O,inactive
7,C[C@H](CO)N1C[C@H](C)[C@H](CN(C)CC2CC2)OCCCC[C@H](C)Oc2ccc(NC(=O)Nc3ccc(C(F)(F)F)cc3)cc2C1=O,inactive
8,O=C(C[C@@H]1CC=CC[C@H](NC(=O)OCC2c3ccccc3-c3ccccc32)C(=O)O[C@H](c2ccccc2)CNC1=O)N[C@@H](CO)Cc1ccccc1,active
9,C=CCOC(=O)[C@@H]1[C@H]2C(=O)O[C@H](c3ccccc3)[C@H](c3ccccc3)N2[C@H](c2ccc(OCCOC(=O)[C@H]3C[C@H]4C(=O)N[C@@H](CCCCN(C)C)C(=O)N4[C@H]3c3cccc(OCCO)c3)cc2)[C@@]12C(=O)Nc1ccc(I)cc12,inactive
10,O=C(O[C@@H]1O[C@@H]2COC(=O)c3cc(O)c(O)c(O)c3-c3c(cc(O)c(O)c3O)C(=O)O[C@H]2[C@H](OC(=O)c2cc(O)c(O)c(O)c2)[C@H]1OC(=O)c1cc(O)c(O)c(O)c1)c1cc(O)c(O)c(O)c1,active
11,Cc1noc(C)c1S(=O)(=O)Nc1ccc2c(c1)C(=O)N([C@H](C)CO)C[C@@H](C)[C@@H](CN(C)C)OCCCC[C@H](C)O2,inactive
12,C[C@H](CO)N1C[C@H](C)[C@H](CN(C)Cc2ccc(Oc3ccccc3)cc2)Oc2c(NC(=O)Nc3ccc(C(F)(F)F)cc3)cccc2C1=O,active
13,CCS(=O)(=O)N1CC[C@H]2[C@H](CC1)S(=O)(=O)CCN2C(=O)c1ccccc1,inactive
14,CC(C)NC(=O)N(C)C[C@@H]1Oc2ccc(NS(=O)(=O)c3cccs3)cc2C(=O)N([C@H](C)CO)C[C@@H]1C,inactive
15,C[C@H](CO)N1C[C@H](C)[C@@H](CN(C)S(=O)(=O)c2ccc(F)cc2)OCCCC[C@H](C)Oc2ccc(NC(=O)c3ccccc3)cc2C1=O,inactive
16,Oc1ccc(O)cc1,inactive
17,CC(C)NC(=O)N(C)C[C@@H]1Oc2ccc(NC(=O)NC3CCCCC3)cc2C(=O)N([C@H](C)CO)C[C@@H]1C,inactive
18,COc1ccc(NC(=O)Nc2ccc3c(c2)C(=O)N([C@H](C)CO)C[C@H](C)[C@H](CN(C)Cc2ccc(Oc4ccccc4)cc2)O3)cc1,active
19,O=C(NO)c1cccc(C(=O)N/N=C/c2cc(I)cc(I)c2O)c1,inactive
20,C[C@@H]1CN([C@H](C)CO)C(=O)Cc2cc(NS(=O)(=O)c3ccc(F)cc3)ccc2O[C@@H]1CN(C)Cc1ccc(-c2ccccc2)cc1,active
21,C[C@@H]1CN([C@@H](C)CO)C(=O)c2cccc(NC(=O)Nc3ccc(C(F)(F)F)cc3)c2O[C@H]1CN(C)Cc1ccc(C(=O)Nc2ccccc2N)cc1,inactive
22,C[C@H](CO)N1C[C@H](C)[C@@H](CN(C)C(=O)Nc2ccc(C(F)(F)F)cc2)OCc2cn(nn2)CCCC1=O,inactive

row,SMILES,cytotoxicity call
1,COCCCNC(=O)[C@@]1(Cc2ccccc2I)c2ccccc2C(=O)N(C2CCCCC2)[C@H]1c1ccc(CO)cc1,inactive
2,C[C@H](CO)N1C[C@H](C)[C@H](CN(C)S(=O)(=O)c2cccs2)Oc2c(NS(=O)(=O)c3cn(C)cn3)cccc2C1=O,inactive
3,COc1ccc(S(=O)(=O)Nc2ccc3c(c2)C(=O)N([C@H](C)CO)C[C@@H](C)[C@H](CN(C)Cc2ccc(-c4ccccc4)cc2)O3)cc1,inactive
4,Cc1noc(C)c1S(=O)(=O)N(C)C[C@@H]1Oc2ccc(NC(=O)Cc3cn(C)c4ccccc34)cc2CC(=O)N([C@@H](C)CO)C[C@@H]1C,active
5,C[C@@H]1CN([C@H](C)CO)C(=O)Cc2cc(NC(=O)Nc3ccc4c(c3)OCO4)ccc2O[C@@H]1CN(C)S(C)(=O)=O,inactive
6,C[C@H]1CN([C@@H](C)CO)C(=O)c2cccc(NC(=O)Nc3ccc(C(F)(F)F)cc3)c2O[C@H]1CN(C)C(=O)Nc1ccc(F)cc1,inactive
7,C[C@H](CO)N1C[C@H](C)[C@@H](CN(C)Cc2ccc(-c3ccccc3)cc2)Oc2ccc(NC(=O)Nc3ccc(C(F)(F)F)cc3)cc2C1=O,active
8,COc1ccc(CN(C)C[C@H]2OCCCC[C@H](C)Oc3ccc(NS(=O)(=O)c4ccc(OC)cc4)cc3C(=O)N([C@@H](C)CO)C[C@@H]2C)cc1,inactive
9,Clc1ccc(-c2nnc(Nc3ccccc3)s2)c(Cl)c1,inactive
10,Nc1cc(=O)[nH]c(=O)n1-c1ccc(Cl)cc1,inactive
11,CCOC(=O)c1c(CN2CCN(CCOCCO)CC2)n(-c2ccccc2)c2cc(Br)c(O)cc12,inactive
12,C[C@H](CO)N1C[C@H](C)[C@H](CN(C)C(=O)Nc2ccccc2)Oc2ccc(NC(=O)Nc3ccc(C(F)(F)F)cc3)cc2C1=O,active
13,C[C@@H]1O[C@@H](O[C@H]2[C@H](O)[C@@H](O)[C@H](OC[C@H]3O[C@@H](OC(=O)[C@]45CCC(C)(C)C[C@@H]4C4=CC[C@H]6[C@@]7(C)CC[C@H](O[C@H]8OC[C@H](O)[C@H](O)[C@H]8O[C@H]8O[C@@H](C)[C@H](O)[C@@H](O)[C@H]8O)[C@@](C)(CO)[C@@H]7CC[C@@]6(C)[C@]4(C)CC5)[C@H](O)[C@@H](O)[C@@H]3O)O[C@@H]2CO)[C@H](O)[C@H](O)[C@H]1O,inactive
14,Cc1cn(CCC#N)c2ccccc12,inactive
15,Cc1ccc(S(=O)(=O)N(C)C[C@H]2Oc3ccc(NS(=O)(=O)c4cccs4)cc3CC(=O)N([C@@H](C)CO)C[C@@H]2C)cc1,inactive
16,C[C@@H]1CN([C@@H](C)CO)C(=O)Cc2cc(NS(=O)(=O)c3ccc(Cl)cc3)ccc2O[C@@H]1CN(C)Cc1ccc(Cl)c(Cl)c1,active
17,C[C@@H]1CN([C@@H](C)CO)C(=O)Cc2cc(NC(=O)CCC(F)(F)F)ccc2O[C@H]1CN(C)Cc1ccc(-c2ccccc2)cc1,active
18,C[C@H]1CCCCO[C@H](CN(C)C(=O)c2ccccc2)[C@@H](C)CN([C@@H](C)CO)C(=O)c2cc(NC(=O)Nc3ccc4c(c3)OCO4)ccc2O1,inactive
19,O=C(C[C@@H]1CC[C@@H]2[C@H](COC[C@H](O)CN2S(=O)(=O)c2cccc(F)c2)O1)NCCCN1CCOCC1,inactive
20,C[C@@H]1CCCCO[C@@H](CN(C)C(=O)NC2CCCCC2)[C@H](C)CN([C@@H](C)CO)C(=O)c2cc(NS(=O)(=O)c3ccc(F)cc3)ccc2O1,inactive
21,COc1ccc(S(=O)(=O)Nc2cccc3c2O[C@@H](CN(C)CC2CC2)[C@@H](C)CN([C@H](C)CO)C3=O)cc1,inactive
22,C[C@@H]1CCCCO[C@@H](CN(C)Cc2ccc(Cl)c(Cl)c2)[C@H](C)CN([C@@H](C)CO)C(=O)c2cc(N(C)C)ccc2O1,inactive

row,SMILES,cytotoxicity call
1,C[C@@H]1CN([C@@H](C)CO)C(=O)c2cc(NC(=O)Nc3ccc(C(F)(F)F)cc3)ccc2O[C@@H](C)CCCCO[C@H]1CN(C)C(=O)Cc1ccccc1,active
2,C[C@@H]1CN([C@@H](C)CO)C(=O)c2cccc(NC(=O)Nc3ccc(F)cc3)c2O[C@H]1CN(C)Cc1ccc(C(F)(F)F)cc1,inactive
3,O=C(O)c1ccc(C(=O)O)nc1,inactive
4,C[C@@H]1CN([C@@H](C)CO)C(=O)c2cccc(NC(=O)c3cnccn3)c2O[C@@H]1CN(C)S(=O)(=O)c1ccccc1,inactive
5,CCCNC(=O)c1cc2c(c(-c3cccc(-c4cc5ccccc5o4)c3)n1)[C@H](CCO)N(C(=O)NC(C)C)C2,inactive
6,C[C@H](CO)N1C[C@H](C)[C@@H](CN(C)Cc2ccc(Oc3ccccc3)cc2)Oc2c(NC(=O)Nc3ccc(C(F)(F)F)cc3)cccc2C1=O,active
7,C[C@@H]1CN([C@H](C)CO)C(=O)c2cc(N(C)C)ccc2O[C@@H](C)CCCCO[C@H]1CN(C)C(=O)Nc1cccc2ccccc12,inactive
8,COc1ccc(NC(=O)N2C[C@H](O)COC[C@H]3O[C@H](CC(=O)NCc4ccccc4OC)CC[C@@H]32)cc1,inactive
9,CC(C)(C)[S@](=O)N1Cc2cc(C(=O)NCCc3ccncc3)nc(-c3cccc(-c4ccccc4)c3)c2[C@@H]1CCO,inactive
10,Cc1cc(NC(=O)CCCC(=O)O)n(C)n1,inactive
11,COc1ccc(S(=O)(=O)Nc2ccc3c(c2)CC(=O)N([C@@H](C)CO)C[C@H](C)[C@H](CN(C)Cc2ccc(Oc4ccccc4)cc2)O3)cc1,active
12,CN(C)CC(=O)N[C@H]1C=C[C@H](CC(=O)NCCN2CCCCC2)O[C@H]1CO,inactive
13,CCCCOc1cc(C(=O)OCCN(CC)CC)ccc1N.Cl,inactive
14,C[C@@H]1CN([C@@H](C)CO)C(=O)c2cc(NC(=O)Nc3ccc4c(c3)OCO4)ccc2O[C@@H](C)CCCCO[C@@H]1CN(C)Cc1ccc(C(=O)O)cc1,inactive
15,CCN1CCO[C@@]2(O)C=CC(=O)C=C12,inactive
16,O=C(N[C@H]1CC[C@@H](CCNS(=O)(=O)c2ccc(F)cc2)O[C@H]1CO)C1CC1,inactive
17,COc1ccc(S(=O)(=O)Nc2cccc3c2O[C@H](CN(C)S(C)(=O)=O)[C@H](C)CN([C@@H](C)CO)C3=O)cc1,inactive
18,Cc1ccc(S(=O)(=O)Nc2cccc3c2O[C@H](CN(C)C(=O)Nc2cccc4ccccc24)[C@@H](C)CN([C@@H](C)CO)C3=O)cc1,active
19,COCC(=O)Nc1ccc2c(c1)C(=O)N(C)C[C@@H](OC)[C@H](C)CN(C(=O)CN1CCOCC1)[C@H](C)CO2,inactive
20,C[C@H]1CN([C@@H](C)CO)C(=O)Cc2cc(NC(=O)Nc3ccc(C(F)(F)F)cc3)ccc2O[C@@H]1CN(C)Cc1ccc(C(=O)O)cc1,inactive
21,C[C@@H]1CN([C@@H](C)CO)C(=O)Cc2cc(NC(=O)Cc3cn(C)c4ccccc34)ccc2O[C@H]1CN(C)Cc1ccc(-c2ccccc2)cc1,inactive
